Structures are written as SMILES. Records with an inconclusive call do not appear. A call without a number means that no potency is given here. Values without a mark were called inactive. Calls of active or inactive are those of the source. Calls follow the shape of the dose curve; as a rule, active = well fitted inhibition curve with a large enough effect in the repeat runs; inconclusive = weak or mixed curves, or effect the other way; inactive = no such curve, though single readings can be large or run the other way.
Potency is read from the fitted curve at half-maximal effect.

For this experiment, the target named is Nuclear receptor ROR-gamma (Homo sapiens) (UniProt P51449). In words: qHTS assay to identify small molecule antagonists of the retinoid-related orphan receptor gamma (ROR-gamma) signaling pathway (AID 1159521; also: nearly all actives have a fitted effect of over 50% in size; as to activity change, negative = inhibition: top concentration of the series differs between compounds). To be noted: Tet-on RORgamma CHO cells, RORE-luciferase, 16 h; series mostly up to 92.4 µM. An excerpt: U.S. Tox21 Program National Center for Advancing Translational Sciences [NCATS] NIH Chemical Genomics Center [NCGC] U.S. Environmental Protection Agency [EPA] National Institutes of Environmental Health Sciences [NIEHS] National Toxicology Program [NTP] U.S. Food and Drug Administration [FDA] Tox21 Assay Overview: Nuclear steroid hormone receptors are involved in many biological processes including inflammatory responses, cell proliferation, and apoptosis. Environmental factors or compounds disrupting these nuclear receptor pathways and gene expression may promote susceptibility to immunotoxicants and autoimmune diseases. One important group of these expression factors are the retinoid-related orphan receptors. To assess compounds that may interfere with the retinoid-related orphan receptor gamma (ROR-gamma) transcription factor, a cell-based luciferase assay was used. The CHO cell-based assay utilizes a TET-inducible ROR expression factor and ROR response element-LUC reporter gene. Reporter gene activity was induced using Doxycycline Hyclate and measured after 16 hr incubation. Tet-on ROR gamma CHO cells were used to screen against the Tox21 10K compound library for ROR gamma antagonists by quantification of decreased reporter gene activity in terms of decreased luminescence.
Tox21 Assay Protocol Summary: Tet-on ROR gamma CHO cells were dispensed at 1,000 cells in 4 uL of culture medium per well into white wall/solid bottom 1536-well plates using a Multidrop Combi (Thermo Scientific, Waltham, MA) dispenser. Following incubation at 37 C and 5% CO2 for 4 hr, 23 nL of compounds dissolved in DMSO, positive controls or DMSO only were transferred by a Pintool station (Kalypsys, San Diego, CA) and after 2 hr incubation at 37 C, one ul of 1 uM (final concentration) of Doxycycline Hyclate was added to all the wells by using a Flying Reagent Dispenser (FRD) (Aurora Discovery, San Diego, CA). After 16 hr incubation at 37 C and 5% CO2, 5 uL of ONE-Glo reagent (Promega Corporation, Madison, WI) was added to each assay plate using FRD. After 30 min incubation at room temperature, luminescence was quantified on a ViewLux plate reader (Perkin Elmer, Waltham, MA).
Background: Quantitative high-throughput screening tests each substance at several concentrations.
For `Cc1ccc2sc3cccc(C)c3c2c1`, the Potency result was “inactive”.

As for `CCOC=C(C(=O)OCC)C(=O)OCC`, the Potency result was “inactive”.

As for `COc1cc2ncnc(Nc3cccc(Cl)c3)c2cc1OC`, the activity change, negative = inhibition was -11.5% [at 19 µM].

On to `CCOC(=O)C1=NN(c2ccc(Cl)cc2Cl)C(C)(C(=O)OCC)C1` (stereo not given), for which the Potency is 30.6 µM (active).

As for `CCCCCc1ccc(O)cc1`, the Potency result is “inactive”.

For the molecule `CCN(CCC#N)c1ccc(N=Nc2ccc([N+](=O)[O-])cc2)cc1`, the Potency result was “inactive”.

With `O=C(N[C@H](CO)[C@H](O)c1ccc([N+](=O)[O-])cc1)C(Cl)Cl`, the Potency entry was “inactive”.

With `C/C(=N\[Si](C)(C)C)O[Si](C)(C)C`, the Potency result was “inactive”.

With `CCCCCN=C(N)N/N=C/c1c[nH]c2ccc(OC)cc12`, the Potency is 33.5 µM (active).

For `CCCCCCCC/C=C\CCCCCCCC(=O)N(CCO)CCO`, the Potency was 30.5 µM (active).

As for `CCCCCCCCCCCC(=O)Cl`, the Potency entry is “inactive”.

Regarding `CO[Si](OC)(c1ccccc1)c1ccccc1`, the Potency was 61.1 µM (active).

With `c1ccc(-c2ccc(C(c3ccccc3)n3ccnc3)cc2)cc1` (stereo not given), the Potency is 15 µM (active).

On to `CCCCC/C=C\C=C\C(=O)OCC`, for which the Potency is 56.8 µM (active).

Turning to `ClC(c1ccccc1)(c1ccccc1)c1ccccc1`, the Potency result is “inactive”.

For the molecule `Cc1cccc(C)c1C`, the Potency entry is “inactive”.

With `c1ccc(C[P+](c2ccccc2)(c2ccccc2)c2ccccc2)cc1`, the Potency is 24.3 µM (active).

Take `CC1CCC(C(C)(C)O)CC1` (stereo not given): the Potency result was “inactive”.

Consider `CC(Cc1ccc(O)c(O)c1)C(C)Cc1ccc(O)c(O)c1` (stereo not given), for which the Potency was 6.86 µM (active).

With `O=[N+]([O-])c1ccc(O)c2ncccc12`, the Potency was 29.8 µM (active).

Take `O=[N+]([O-])c1ccc(CO)cc1`: the Potency result is “inactive”.

On to `N#Cc1ccc(C/C(=N/NC(=O)Nc2ccc(OC(F)(F)F)cc2)c2cccc(C(F)(F)F)c2)cc1`, for which the Potency entry is “inactive”.

For `O=C1C=CC(=O)N1c1cccc(N2C(=O)C=CC2=O)c1`, the Potency is 3.86 µM (active).

As to `CC(CC(C)(C)C)CC(C)(C)CC(C)(C)C` (stereo not given), the Potency result was “inactive”.

Regarding `CCN(CC)c1ccc(N=Nc2ccccc2)cc1`, the Potency result was “inactive”.

Consider `CSc1ccc(O)cc1C`, for which the Potency is 43.3 µM (active).

In the case of `C=CC(C)(C)O`, the Potency result is “inactive”.

Take `Nc1cc([N+](=O)[O-])ccc1Cl`: the Potency result was “inactive”.

Turning to `C[C@H]1O[C@@H](O[C@H]2CC[C@@]3(C)[C@H](CC[C@@H]4[C@@H]3C[C@@H](O)[C@]3(C)[C@@H](C5=CC(=O)OC5)CC[C@]43O)C2)C[C@H](O)[C@@H]1O[C@H]1C[C@H](O)[C@H](O[C@H]2C[C@H](O)[C@H](O[C@@H]3O[C@H](CO)[C@@H](O)[C@H](O)[C@H]3O)[C@@H](C)O2)[C@@H](C)O1`, the Potency result was “inactive”.

Regarding `CC(C)=NNC(N)=S`, the Potency result is “inactive”.

In the case of `Cn1ccnc1`, the Potency entry is “inactive”.

For the molecule `CC(C)(c1ccc(Oc2ccc(N)cc2)cc1)c1ccc(Oc2ccc(N)cc2)cc1`, the Potency is 61.1 µM (active).

On to `Cc1cc(Br)ccc1NC(=O)CCl`, for which the Potency is 19.3 µM (active).

Turning to `[Cl][Sc]([Cl])[Cl]`, the Potency entry is “inactive”.

With `Clc1ccc2c(Cl)ccnc2c1`, the Potency result was “inactive”.

With `Brc1cc(Br)cc(Br)c1`, the Potency entry is “inactive”.

In the case of `CCCCCCCCCCCCCCCCC(C(=O)O)C(O)(CC(=O)O)C(=O)O` (stereo not given), the Potency entry is “inactive”.

In the case of `CCCCCCCCOC(=O)c1cc(O)c(O)c(O)c1`, the Potency was 1.93 µM (active).

With `N#Cc1nc(Cl)c(Cl)c(Cl)c1Cl`, the Potency was 2.73 µM (active).

For the molecule `CN1CC[C@H](c2c(O)cc(O)c3c(=O)cc(-c4ccccc4Cl)oc23)[C@H](O)C1`, the Potency was 0.298 µM (active).
